Growth data for 16 compounds are collected here from PubChem BioAssay (NCI).

Test systems include T-47D breast; BT-549 breast; MDA-MB-435 melanoma; SW-620 colon; MCF7 breast; HCT-116 colon; HCC-2998 colon; KM12 colon.
Common to all, as to test: NCI-60 one-dose screen, 48 h (100 = growth as untreated, 0 = no growth, -100 = all killed)
Conditions in all cases: 10 µM unless noted

The panel holds about 83,000 compounds, 20% with a hit somewhere; the sample as a whole holds those more often.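 Plates (96-well) were seeded with cells, treated with compound at one concentration, and incubated for 48 hours before percent growth was determined.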 Unmarked numbers belong to inactive results. The source made the active and inactive calls. The calls were made as follows: active = growth percent below 10; inactive = the rest.

Turning to `Nc1ncnc2c1c(-c1cccc(Cl)c1)nn2CC(=O)N1CCOCC1`, the growth in the experiment on T-47D breast is 105%; in the experiment with BT-549 breast, 97.2%; in the experiment with MDA-MB-435 melanoma, 104%; with SW-620 colon, 106%; with MCF7 breast, 94.9%; with HCT-116 colon it was 101%. The figures for the growth in the experiment on HCC-2998 colon and in the experiment with KM12 colon were 110% and 102%, respectively.
As for `Cc1ccc(NC(=O)Cn2cc(CN3CCN(c4ccnc5cc(Cl)ccc45)CC3)nn2)cc1`, the growth in the experiment with T-47D breast is 86.5%; in the experiment with BT-549 breast it was 81.5%; in the experiment with MDA-MB-435 melanoma, 94.5%; in the experiment with SW-620 colon it was 88.6%; in the experiment with MCF7 breast, 79.4%; in the experiment on HCT-116 colon it was 96.9%. Also, the growth is 97.3% in the experiment on HCC-2998 colon and 85.8% in the experiment on KM12 colon.
Take `CC(=O)Oc1ccc(C)cc1C`: the growth is 97.9% with T-47D breast; 90.8% in the experiment on BT-549 breast; 113% with MDA-MB-435 melanoma; 108% in the experiment with SW-620 colon; 77.7% with MCF7 breast; 98.3% in the experiment on HCT-116 colon. Besides, the growth is 112% with HCC-2998 colon and 103% with KM12 colon.
Turning to `CN(C)c1ccc(-c2c(C#N)c(N)nn2C(=O)c2ccc(NC(=O)c3ccccn3)cc2)cc1`, the growth in the experiment on T-47D breast is 101%; in the experiment with BT-549 breast, 97.8%; in the experiment on MDA-MB-435 melanoma, 98.2%; in the experiment with SW-620 colon, 92.8%; with MCF7 breast, 92.5%; in the experiment with HCT-116 colon it was 90.8%. Moreover, the growth in the experiment on HCC-2998 colon was 95.2%; in the experiment on KM12 colon, 88%.
Consider `N#CC1=C(N)Oc2c(sc3c(Br)cccc23)C1c1ccc(Cl)cc1` (centres undefined), for which the growth was 26.3% with T-47D breast; 41% with BT-549 breast; -23.2% (active) in the experiment on MDA-MB-435 melanoma; 27.3% in the experiment on SW-620 colon; 10% in the experiment with MCF7 breast; 13.7% in the experiment with HCT-116 colon. For the same compound, the results for the growth in the experiment on HCC-2998 colon and in the experiment with KM12 colon were 10.9% and 26.4%, respectively.
In the case of `COc1ccc(-c2cc(-c3cccnc3)nc3sc4c(=O)[nH]c(-c5ccc(Cl)cc5)nc4c23)cc1OC`, the growth in the experiment with T-47D breast was 66.8%; with BT-549 breast, 91.1%; in the experiment on MDA-MB-435 melanoma, 99.8%; in the experiment on SW-620 colon, 92.2%; in the experiment with MCF7 breast, 73.5%; in the experiment with HCT-116 colon it was 80.7%. Moreover, the growth was 105% in the experiment with HCC-2998 colon and 99% in the experiment on KM12 colon.
`COC(=O)C1Cc2ccccc2CN1C(=O)c1ccc2c(c1)Cc1ccccc1-2` (centres undefined): the growth in the experiment on T-47D breast was 15.8% [50 µM]; in the experiment with BT-549 breast, 28.3% [50 µM]; in the experiment on MDA-MB-435 melanoma, 24.9% [50 µM]; with SW-620 colon it was 51.2% [50 µM]; in the experiment on MCF7 breast, 16.7% [50 µM]; in the experiment with HCT-116 colon, 30.2% [50 µM]. Moreover, the growth in the experiment on HCC-2998 colon is 67.7% [50 µM]; in the experiment with KM12 colon, 34.2% [50 µM].
In the case of `Cc1cn(-c2cc(NC(=O)c3cncc(C#Cc4cnc(N)c5ncccc45)c3)cc(C(F)(F)F)c2)cn1`, the growth is 83.6% in the experiment on T-47D breast; 75.3% with BT-549 breast; 55.5% in the experiment with MDA-MB-435 melanoma; 62.6% with SW-620 colon; 35.6% in the experiment on HCT-116 colon; 79.8% in the experiment on HCC-2998 colon. In addition, in the experiment with KM12 colon, the growth is 25%.
`COc1ccc(-c2noc(C(=O)O)c2-c2cc(OC)c(OC)c(OC)c2)cc1`: the growth in the experiment on T-47D breast was 27.2%; in the experiment with BT-549 breast, 49.6%; in the experiment with MDA-MB-435 melanoma, -41.5% (active); in the experiment with SW-620 colon, 22.4%; with HCT-116 colon it was 19.4%; with HCC-2998 colon, 58%. The growth in the experiment on KM12 colon was 27.9%.
Take `CCOC(=O)n1cc(-c2nonc2-c2cn(C(=O)OCC)c3ccc(Br)cc23)c2ccccc21`: the growth was 52.9% in the experiment on T-47D breast; 98.3% in the experiment on BT-549 breast; 99.9% in the experiment with MDA-MB-435 melanoma; 85.8% in the experiment on SW-620 colon; 62.7% in the experiment with HCT-116 colon; 86.9% in the experiment with HCC-2998 colon. Further, the growth in the experiment with KM12 colon was 72.7%.
For `C=CCn1c(SCC(=O)Nc2ccc(C(=O)/C=C/c3ccc(Cl)cc3)cc2)nnc1-c1ccc(Br)cc1`, the growth is 88.9% in the experiment with T-47D breast; 87.4% in the experiment on BT-549 breast; 26.9% in the experiment on MDA-MB-435 melanoma; 82.5% in the experiment on SW-620 colon; -80.4% (active) with HCT-116 colon; 93.8% in the experiment on HCC-2998 colon. Further, the growth in the experiment on KM12 colon was 69.9%.
For the compound `O=C1/C(=C/c2cn(-c3ccccc3)nc2-c2ccccc2)SC(=S)N1C1CCCCC1`, the growth is 97% in the experiment with T-47D breast; 114% in the experiment with BT-549 breast; 98.8% with MDA-MB-435 melanoma; 96% in the experiment with SW-620 colon; 90.1% in the experiment on HCT-116 colon; 108% with HCC-2998 colon. In the experiment with KM12 colon, the growth was 102%.
For `O=c1scc(-c2ccc(C(F)(F)F)cc2)s1`, the growth was 95.6% in the experiment with T-47D breast; 88.3% in the experiment with BT-549 breast; 87.5% with MDA-MB-435 melanoma; 96.8% in the experiment with SW-620 colon; 100% in the experiment on HCT-116 colon; 76.7% with HCC-2998 colon. Moreover, in the experiment on KM12 colon, the growth was 109%.
With `CCOC(=O)c1cc2c(n1Cc1cc(OC)c(OC)c(OC)c1)-c1nc(N)sc1CCC2`, the growth was 43.3% in the experiment with T-47D breast; 51.2% with BT-549 breast; -38.7% (active) in the experiment with MDA-MB-435 melanoma; 43.4% in the experiment with SW-620 colon; 34.1% in the experiment with HCT-116 colon; 73.1% in the experiment with HCC-2998 colon. Moreover, the growth in the experiment with KM12 colon is 30.8%.
Regarding `CC1=C2[C@@H](CC1)[C@]1(C)O[C@@](C(C)C)(C[C@H]1OC(=O)[C@H](C)O)[C@H]2OC(=O)/C=C/c1ccccc1`, the growth is 57.6% in the experiment with T-47D breast; 15.9% with BT-549 breast; 94.2% with MDA-MB-435 melanoma; 95.1% in the experiment on SW-620 colon; 74.2% in the experiment with HCT-116 colon; 90.7% in the experiment on HCC-2998 colon. Also, the growth in the experiment with KM12 colon was 93.9%.
Turning to `COC1/C=C/OC2(C)Oc3c(C)c(O)c4c(O)c(c(/C=N/Nc5ccc([N+](=O)[O-])cc5[N+](=O)[O-])c(O)c4c3C2=O)NC(=O)C(C)=C/C=C/C(C)C(O)C(C)C(O)C(C)C(OC(C)=O)C1C` (centres undefined), the growth with T-47D breast was -31.2% (active); with BT-549 breast it was 13.7%; with MDA-MB-435 melanoma, 3.5% (active); in the experiment with SW-620 colon, -41.2% (active); in the experiment with HCT-116 colon it was -46.7% (active); in the experiment on HCC-2998 colon, -14.1% (active). For the same compound, the growth with KM12 colon was 9.93% (active).
